Measurements reported in PubChem BioAssay (NCI).
Compounds without any hit were thinned out: in the full panel of roughly 83,000, 20% have a hit.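 Single-dose data. Exposure time 48 hours. Values below 10 considered active.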 Unmarked numbers belong to inactive results. Calls of active or inactive are those of the source.

Columns and labels:
Experiment in all cases: NCI-60 one-dose screen, 48 h (100 = growth as untreated, 0 = no growth, -100 = all killed)
Conditions in all cases: 10 µM
K-562 leukemia = test system: K-562 leukemia
MALME-3M melanoma = test system: MALME-3M melanoma
MDA-MB-231 breast = test system: MDA-MB-231 breast
SF-268 CNS = test system: SF-268 CNS
SF-295 CNS = test system: SF-295 CNS
SF-539 CNS = test system: SF-539 CNS
UACC-257 melanoma = test system: UACC-257 melanoma
M14 melanoma = test system: M14 melanoma
HCT-15 colon = test system: HCT-15 colon

SMILES	growth (K-562 leukemia)	growth (MALME-3M melanoma)	growth (MDA-MB-231 breast)	growth (SF-268 CNS)	growth (SF-295 CNS)	growth (SF-539 CNS)	growth (UACC-257 melanoma)	growth (M14 melanoma)	growth (HCT-15 colon)
CCC1(C(C)C)NC(=O)NC1=O (stereo not given)	88.3%	104%	100%	102%	97.6%	101%	92.4%	107%	105%
COc1ccc2nc3ccccc3c(NCCNCC(C)O)c2c1 (stereo not given)	9.22% (active)	-13.7% (active)	-28.2% (active)	8.57% (active)	7.81% (active)	6.66% (active)	7.95% (active)	11.3%	23.1%
CCN(CC)CCSCCCNc1c2ccc(Cl)cc2nc2ccc(OC)cc12	-13.3% (active)	-69.1% (active)	-59.9% (active)	-39.2% (active)	-79% (active)	-75.2% (active)	-77.1% (active)	-73.7% (active)	-30.8% (active)
COc1ccc2nc3cc(Cl)ccc3c(NCCNCC(C)O)c2c1 (stereo not given)	2.47% (active)	44.4%	34.3%	36%	35.1%	26.2%	30.2%	43.3%	19.4%
CC/C(=N\N=C(/CC)c1ccc(Br)cc1)c1ccc(Br)cc1	109%	90.5%	103%	103%	93.9%	99.3%	108%	98.3%	85.4%
Cc1occc1-c1nnc(SCC(=O)c2ccc(NC(=O)CC(C)C)cc2)o1	86.1%	89.8%	105%	132%	104%	101%		112%	
COc1cc(C(=C2O[C@@H]([C@H]3COC(C)(C)O3)[C@H]3OC(C)(C)O[C@@H]23)c2cc(OC)c(OC)c(OC)c2)cc(OC)c1OC	91.8%	123%	91.6%	113%	110%	111%	105%	106%	103%
CCN(CC)CCCOCCCNc1cc(OC)cc2cccnc12	94.3%	104%	78%	96.7%	101%	108%	83.1%	106%	102%
O=C1NC(=O)c2ncccc21	107%	114%	116%	103%	89.7%	101%	102%	99.9%	101%
COc1cc(Cc2cc(-c3ccc(Cl)cc3)n[nH]c2=O)ccc1O	78.5%	108%	100%	93.2%	124%	98.4%	128%	108%	104%
CCCCCCCCCCCCC1C/C=C\CCCC(=O)O1 (stereo not given)	101%	107%	119%	103%	103%	107%	118%	100%	97.2%
ClCCOCCn1cnc2c(Cl)nc(Cl)nc21	28.2%	112%	58.2%	45.3%	70.2%	96.8%	59.9%	46.5%	18.4%
Cc1cccc(Cl)c1NC(=O)c1ccc2nc(NC(=O)NC3CCN(C)CC3)sc2c1	7.86% (active)	60.8%	96.7%	86%	83.5%	44.3%	84.7%	104%	101%
COC(=O)C(=C\c1ccc2c(c1)OCO2)/C(=C/c1ccc2c(c1)OCO2)C(=O)OC	108%	101%	107%	96%	95.3%	96.1%	108%	99.4%	97.8%
Cc1cc(O)c(C(C)(C)C)cc1Sc1cc(C(C)(C)C)c(O)cc1C	14.6%	73.7%	-9.88% (active)	49.4%	53.4%	77.8%	30.9%	0.358% (active)	44.3%
CCCCCCCCN(CCCCCCCC)CCCCCCCCCN1CCCc2cc(OC)ccc21	80.4%	104%	89.9%	99.9%	88.5%	104%	106%	93.8%	89.3%
CCN(CCCCCCCCCCN1CC(=O)N(CCCCCCCCCCN(CC)Cc2ccccc2OC)CC1=O)Cc1ccccc1OC	-58.2% (active)	-83.6% (active)	-66.3% (active)	4.39% (active)	-76.7% (active)	-93.2% (active)	-86.9% (active)	-90.2% (active)	-17% (active)
COc1cc2c(cc1OCCCN1CCN(c3ncnc4ccccc34)CC1)N=CC1CCCN1C2=O (stereo not given)	-24.8% (active)	-71.7% (active)	-34.4% (active)	10.3%	-20.9% (active)	-82.7% (active)		-46.8% (active)	1.25% (active)
Clc1nc(Cl)c2c(ncn2C/C=C\Cn2cnc3c(Cl)nc(Cl)nc32)n1	-20.6% (active)	-84.8% (active)	-100% (active)	6.36% (active)	-10.7% (active)	-71.6% (active)		-10.5% (active)	-85.4% (active)
COc1ccc(/C(=C2/O[C@@H]([C@H]3COC(C)(C)O3)[C@H]3OC(C)(C)O[C@@H]23)c2cc(OC)c(OC)c(OC)c2)cc1O	10.2%	69.6%	54.5%	37.8%	77.6%	21.5%	126%	19.5%	32.5%
COc1cc(/C=N/NC(=O)c2ccccc2Nc2ccnc(C(F)(F)F)c2)ccc1O	90.4%	121%	112%	105%	114%	112%	126%	89.7%	106%
O=C(C[n+]1ccccc1)c1ccc2ccccc2c1	86.6%	92.4%	95.2%	103%	88.2%	97.3%	92.6%	94%	109%
COc1ccccc1CNCCN1C(=O)c2ccc3c4c(ccc(c24)C1=O)C(=O)N(CCNCc1ccccc1OC)C3=O	-43.8% (active)	-92% (active)	-18.4% (active)	-79.5% (active)	-56.7% (active)	-97.3% (active)	-96.4% (active)	-94% (active)	-77.1% (active)
CN1CCC2(CC1)NC(=O)c1c(c3ccc(Cl)c(Cl)c3n1C)C2C#N (stereo not given)	80.1%	98.3%	55%	67.4%	94.9%	76%	65.2%	23.8%	82.6%
COc1ccc(NC(=O)Cc2nc3nc4sc(C)c(C)c4c(=O)n3[nH]2)cc1	109%	89.2%	108%	109%	91.3%	103%	101%	103%	99.7%
O=C(CC(c1ccccc1)N1CCOCC1)c1ccccc1 (stereo not given)	27.9%	87.6%	98.6%	91.8%	94.9%	97.5%	80.5%	95.8%	92.2%
O=C(Cc1csc2nc(-c3ccc(Cl)cc3)cn12)N/N=C/c1ccccc1O	41%	74.5%	35.5%	37.9%	37.6%	67.3%	46.5%	47.1%	17.2%
CCN(CCCCCCN1CC(=O)N(CCCCCCN(CC)Cc2ccccc2OC)CC1=O)Cc1ccccc1OC	4.44% (active)	109%	93.4%	90.6%	72.2%	92.8%	108%	82.5%	83.5%
CC1(O)CCC2CC3OC3(C)CCC3OC3(C)CCC1C2(C)C (stereo not given)	113%	110%	102%	107%	89.6%	119%		103%	105%
CN(C)CC(O)c1ccc2cc(Br)c3ccccc3c2c1 (stereo not given)	24.7%	97.1%	16.8%	58.5%	75.6%	65.9%	99.2%	47.2%	53.7%
